Experimental data published in PubChem BioAssay (Tox21).
Records with an inconclusive call do not appear. Where a call stands in place of a potency, no number is given. Calls of active or inactive are those of the source. The call rests on the fitted dose curve.

Biological target: Acetylcholinesterase (Homo sapiens) (UniProt P22303)
Test: Acetylcholinesterase (AChE) small molecule antagonists: colormetric cell-based qHTS assay (AID 1347395); further: nearly all actives have a fitted effect of over 30% in size
Details: SH-SY5Y cells AChE activity, colorimetric (Ellman); series mostly up to 115 µM
Procedure, shortened: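 AChE inhibition read colorimetrically via DTNB–thiocholine in SH-SY5Y cells. Compound 30 min, substrate 90 min, both 37 C.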
Potency means the concentration at half of the fitted maximal effect.

Chain of Acetylcholinesterase (Homo sapiens) (P22303 whole entry, looked up): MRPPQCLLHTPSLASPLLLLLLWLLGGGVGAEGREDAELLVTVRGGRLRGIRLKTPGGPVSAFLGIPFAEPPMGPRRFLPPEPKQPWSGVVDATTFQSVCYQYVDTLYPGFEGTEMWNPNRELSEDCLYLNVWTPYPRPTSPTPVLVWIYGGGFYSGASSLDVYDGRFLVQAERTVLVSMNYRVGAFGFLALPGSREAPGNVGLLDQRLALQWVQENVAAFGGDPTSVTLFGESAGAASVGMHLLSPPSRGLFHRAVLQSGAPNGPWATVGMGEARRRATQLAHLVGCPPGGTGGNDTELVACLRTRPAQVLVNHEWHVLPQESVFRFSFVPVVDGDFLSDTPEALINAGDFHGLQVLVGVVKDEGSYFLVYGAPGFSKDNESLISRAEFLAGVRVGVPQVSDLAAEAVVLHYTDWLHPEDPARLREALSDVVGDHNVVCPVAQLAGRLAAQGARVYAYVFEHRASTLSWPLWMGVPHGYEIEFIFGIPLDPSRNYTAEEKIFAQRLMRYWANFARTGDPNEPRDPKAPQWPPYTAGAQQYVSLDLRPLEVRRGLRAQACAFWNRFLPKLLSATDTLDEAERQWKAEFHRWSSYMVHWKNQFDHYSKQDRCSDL

| SMILES | Potency |
| --- | --- |
| COC(=O)c1ccccc1C(=O)c1ccc(OCCN2CCCCC2)cc1 | inactive |
| NC(=O)NC1N=C([O][Al])NC1=O (stereo not drawn) | inactive |
| CN1C(=O)OC(C)(C)C1=O | inactive |
| CSc1ccc(C(=O)c2[nH]c(=O)[nH]c2C)cc1 | inactive |
| O=C1NC(=O)c2cccc3cccc1c23 | 39.9 µM (active) |
| Cc1cc(-c2ccccc2)nnc1NCCN1CCOCC1 | inactive |
| CS(=O)(=O)c1ccc(-c2cn3ccccc3n2)cc1 | inactive |
| CC1=C(/C=C/C(C)=C\C=C\C(C)=C\C(=O)O)C(C)(C)CCC1 | inactive |
| C[Si](C)(C)C | inactive |
| CCC(CC)C(C)CCOC(C)=O (stereo not drawn) | inactive |
| CN(C)CCN(Cc1ccccc1)c1ccccn1 | inactive |
| C=CCSCC1Nc2cc(Cl)c(S(N)(=O)=O)cc2S(=O)(=O)N1 (stereo not drawn) | inactive |
| C=C(C)C(=O)OCCCCCCCCCCOC(=O)C(=C)C | inactive |
| CCN(CCCCOC(=O)c1ccc(OC)c(OC)c1)C(C)Cc1ccc(OC)cc1 (stereo not drawn) | 17.4 µM (active) |
| CC(=O)[C@H]1CC[C@H]2[C@@H]3C=CC4=CC(=O)CC[C@@]4(C)[C@@H]3CC[C@]12C | inactive |
| CCOc1ccc(C(=O)OCCN(CC)CC)cc1 | inactive |
| COC(=O)C(c1ccccc1Cl)N1CCc2sccc2C1 (stereo not drawn) | inactive |
| C=CC(=O)NC(C)(C)C | inactive |
| CN(C)CC/C=C1\c2ccccc2Sc2ccc(Cl)cc21 | inactive |
| OCc1c[nH]c2ccccc12 | inactive |

| SMILES | Potency |
| --- | --- |
| CO[C@@H]1[C@@H](O[C@@H]2O[C@H](C)[C@@H](O[C@H]3C[C@@](C)(O)[C@@H](O)[C@H](C)O3)[C@H](N(C)C)[C@H]2O)[C@@H](CC=O)C[C@@H](C)[C@@H](O[C@@H]2CC[C@H](N(C)C)[C@@H](C)O2)/C=C/C=C/C[C@@H](C)OC(=O)C[C@H]1OC(C)=O | inactive |
| C=CCN1C[C@H](C(=O)N(CCCN(C)C)C(=O)NCC)C[C@@H]2c3cccc4[nH]cc(c34)C[C@H]21 | 34.7 µM (active) |
| CCCCCCCCCCCCSCCOCCO | inactive |
| NC(=O)c1ncn([C@@H]2O[C@H](CO)[C@@H](O)[C@H]2O)c1O | inactive |
| CCN(CC)C(C)CN1c2ccccc2Sc2ccccc21 (stereo not drawn) | inactive |
| c1ccc(C(O[C@H]2CCCN(CCc3ccc4c(c3)OCO4)C2)c2ccccc2)cc1 | inactive |
| CCCCCCC#CC(=O)OC | inactive |
| C(=C\c1ccccc1)/c1ccccc1 | inactive |
| O=C(Nc1cccc2c(=O)cc(-c3nn[nH]n3)oc12)c1ccc(OCCCCc2ccccc2)cc1 | inactive |
| CC1CC(=O)NN=C1c1ccc(NCC(C)(C)NCC(O)COc2cc(Cl)ccc2C#N)cc1 (stereo not drawn) | 24.5 µM (active) |
| N#CSCC(=O)O | inactive |
| Oc1cc2c(cc1O)[C@H]1c3ccc(O)c(O)c3OC[C@@]1(O)C2 | inactive |
| Cc1cc(C)cc([N+](=O)[O-])c1 | inactive |
| O=[Si]=O | inactive |
| Cc1nc(N)nc(N)c1-c1ccc(Cl)c(Cl)c1 | inactive |
| Cc1c(-c2ccccc2)oc2c(C(=O)OCCN3CCCCC3)cccc2c1=O | inactive |
| O=C(OCCN1CCOCC1)c1cccnc1Nc1cccc(C(F)(F)F)c1 | inactive |
| CC1CC(=O)CC(C)(C)C1 (stereo not drawn) | inactive |
| OCCN1CCN(CCCN2c3ccccc3Sc3ccc(Cl)cc32)CC1 | inactive |

Biological target: Acetylcholinesterase (Homo sapiens) (UniProt P22303)
Test: Acetylcholinesterase (AChE) small molecule antagonists: enzyme-based qHTS assay (AID 1347397); further: nearly all actives have a fitted effect of over 55% in size
Details: Potency: AChE enzyme activity inhibition; outcome: AChE enzyme activity inhibition; series mostly up to 115 µM
Procedure, shortened: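 Absorbance-based detection of thiocholine with DTNB served as the read-out. Recombinant human AChE was exposed to compound for 30 min at RT before a 10 min RT incubation with acetylthiocholine.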

| SMILES | Potency |
| --- | --- |
| COC(=O)c1ccccc1C(=O)c1ccc(OCCN2CCCCC2)cc1 | inactive |
| NC(=O)NC1N=C([O][Al])NC1=O (stereo not drawn) | inactive |
| CN1C(=O)OC(C)(C)C1=O | inactive |
| CSc1ccc(C(=O)c2[nH]c(=O)[nH]c2C)cc1 | inactive |
| O=C1NC(=O)c2cccc3cccc1c23 | inactive |
| Cc1cc(-c2ccccc2)nnc1NCCN1CCOCC1 | inactive |
| CS(=O)(=O)c1ccc(-c2cn3ccccc3n2)cc1 | inactive |
| CC1=C(/C=C/C(C)=C\C=C\C(C)=C\C(=O)O)C(C)(C)CCC1 | inactive |
| C[Si](C)(C)C | inactive |
| CCC(CC)C(C)CCOC(C)=O (stereo not drawn) | inactive |
| CN(C)CCN(Cc1ccccc1)c1ccccn1 | inactive |
| C=CCSCC1Nc2cc(Cl)c(S(N)(=O)=O)cc2S(=O)(=O)N1 (stereo not drawn) | inactive |
| C=C(C)C(=O)OCCCCCCCCCCOC(=O)C(=C)C | inactive |
| CCN(CCCCOC(=O)c1ccc(OC)c(OC)c1)C(C)Cc1ccc(OC)cc1 (stereo not drawn) | inactive |
| CC(=O)[C@H]1CC[C@H]2[C@@H]3C=CC4=CC(=O)CC[C@@]4(C)[C@@H]3CC[C@]12C | inactive |
| CCOc1ccc(C(=O)OCCN(CC)CC)cc1 | inactive |
| COC(=O)C(c1ccccc1Cl)N1CCc2sccc2C1 (stereo not drawn) | inactive |
| C=CC(=O)NC(C)(C)C | inactive |
| CN(C)CC/C=C1\c2ccccc2Sc2ccc(Cl)cc21 | inactive |
| OCc1c[nH]c2ccccc12 | inactive |

| SMILES | Potency |
| --- | --- |
| CO[C@@H]1[C@@H](O[C@@H]2O[C@H](C)[C@@H](O[C@H]3C[C@@](C)(O)[C@@H](O)[C@H](C)O3)[C@H](N(C)C)[C@H]2O)[C@@H](CC=O)C[C@@H](C)[C@@H](O[C@@H]2CC[C@H](N(C)C)[C@@H](C)O2)/C=C/C=C/C[C@@H](C)OC(=O)C[C@H]1OC(C)=O | inactive |
| C=CCN1C[C@H](C(=O)N(CCCN(C)C)C(=O)NCC)C[C@@H]2c3cccc4[nH]cc(c34)C[C@H]21 | inactive |
| CCCCCCCCCCCCSCCOCCO | inactive |
| NC(=O)c1ncn([C@@H]2O[C@H](CO)[C@@H](O)[C@H]2O)c1O | inactive |
| CCN(CC)C(C)CN1c2ccccc2Sc2ccccc21 (stereo not drawn) | inactive |
| c1ccc(C(O[C@H]2CCCN(CCc3ccc4c(c3)OCO4)C2)c2ccccc2)cc1 | inactive |
| CCCCCCC#CC(=O)OC | inactive |
| C(=C\c1ccccc1)/c1ccccc1 | inactive |
| O=C(Nc1cccc2c(=O)cc(-c3nn[nH]n3)oc12)c1ccc(OCCCCc2ccccc2)cc1 | 27.5 µM (active) |
| CC1CC(=O)NN=C1c1ccc(NCC(C)(C)NCC(O)COc2cc(Cl)ccc2C#N)cc1 (stereo not drawn) | inactive |
| N#CSCC(=O)O | inactive |
| Oc1cc2c(cc1O)[C@H]1c3ccc(O)c(O)c3OC[C@@]1(O)C2 | inactive |
| Cc1cc(C)cc([N+](=O)[O-])c1 | inactive |
| O=[Si]=O | inactive |
| Cc1nc(N)nc(N)c1-c1ccc(Cl)c(Cl)c1 | inactive |
| Cc1c(-c2ccccc2)oc2c(C(=O)OCCN3CCCCC3)cccc2c1=O | inactive |
| O=C(OCCN1CCOCC1)c1cccnc1Nc1cccc(C(F)(F)F)c1 | inactive |
| CC1CC(=O)CC(C)(C)C1 (stereo not drawn) | inactive |
| OCCN1CCN(CCCN2c3ccccc3Sc3ccc(Cl)cc32)CC1 | inactive |
